In the supplement of paper PMC11732987, “Enantioselective OTUD7B fragment discovery through chemoproteomics screening and high-throughput optimisation” (Communications Chemistry, 2025):

Assays:
Test in all cases: log2 ratio of Biotin-Ahx-Ub-VS probe labelling (fragment/DMSO); higher = less target engagement (more negative = stronger competition), active = hit call of the paper (q ≤ 0.05, log2 ratio ≤ -1)
Conditions in all cases: compound concentration: 200 uM; treatment time: 3 h
[1] = target: USP34 (UniProt Q70CQ2)
Summary of the method: (§1)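 HEK293T lysate, 495 µg per sample in Tris/CHAPS/IGEPAL buffer with protease inhibitors, was treated in triplicate with fragment at 200 µM or vehicle for 3 h and then with Biotin-Ahx-Ub-VS at 0.5 µM final for 1 h. Labelled DUBs were NeutrAvidin-enriched, digested with LysC and trypsin, and run by diaPASEF LC-MS/MS. Spectronaut label-free quantities were global-median-normalised, and values are average log2 fragment/vehicle ratios by unpaired t-test on proteins with ≥2 unique peptides.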

[2] = target: T1, USP36 (UniProt Q9P275)
T1 sequence (whole entry): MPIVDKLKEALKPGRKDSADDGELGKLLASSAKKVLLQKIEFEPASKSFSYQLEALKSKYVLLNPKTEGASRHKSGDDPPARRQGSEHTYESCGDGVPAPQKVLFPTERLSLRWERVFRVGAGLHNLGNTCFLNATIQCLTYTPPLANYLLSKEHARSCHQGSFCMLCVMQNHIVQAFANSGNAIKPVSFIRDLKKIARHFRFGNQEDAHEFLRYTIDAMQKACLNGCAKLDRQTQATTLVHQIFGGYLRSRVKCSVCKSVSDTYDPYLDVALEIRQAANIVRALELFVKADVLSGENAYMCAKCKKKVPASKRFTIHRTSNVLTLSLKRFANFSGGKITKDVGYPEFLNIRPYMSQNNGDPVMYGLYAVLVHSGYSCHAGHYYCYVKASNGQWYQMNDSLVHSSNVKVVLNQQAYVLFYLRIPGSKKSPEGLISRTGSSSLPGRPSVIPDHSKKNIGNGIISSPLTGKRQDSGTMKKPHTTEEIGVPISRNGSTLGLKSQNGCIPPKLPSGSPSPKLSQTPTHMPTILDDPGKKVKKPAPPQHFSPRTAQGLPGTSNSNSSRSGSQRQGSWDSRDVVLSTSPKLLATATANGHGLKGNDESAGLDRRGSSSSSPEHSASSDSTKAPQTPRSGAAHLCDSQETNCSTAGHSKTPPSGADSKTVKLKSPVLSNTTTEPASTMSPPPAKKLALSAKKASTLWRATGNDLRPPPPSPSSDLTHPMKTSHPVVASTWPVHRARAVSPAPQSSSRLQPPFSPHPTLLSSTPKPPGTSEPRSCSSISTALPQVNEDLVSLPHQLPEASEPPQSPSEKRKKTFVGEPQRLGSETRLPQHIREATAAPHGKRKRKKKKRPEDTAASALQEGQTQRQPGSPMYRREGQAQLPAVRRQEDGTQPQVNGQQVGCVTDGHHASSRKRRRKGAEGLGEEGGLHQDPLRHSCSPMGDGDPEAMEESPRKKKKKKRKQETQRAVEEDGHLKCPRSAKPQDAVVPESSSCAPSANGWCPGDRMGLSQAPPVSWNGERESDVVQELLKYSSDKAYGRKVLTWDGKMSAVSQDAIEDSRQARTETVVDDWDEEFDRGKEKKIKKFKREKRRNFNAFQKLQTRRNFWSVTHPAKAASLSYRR
Summary of the method: as §1

[3] = target: T2, USP38 (UniProt Q8NB14)
T2 sequence (whole entry): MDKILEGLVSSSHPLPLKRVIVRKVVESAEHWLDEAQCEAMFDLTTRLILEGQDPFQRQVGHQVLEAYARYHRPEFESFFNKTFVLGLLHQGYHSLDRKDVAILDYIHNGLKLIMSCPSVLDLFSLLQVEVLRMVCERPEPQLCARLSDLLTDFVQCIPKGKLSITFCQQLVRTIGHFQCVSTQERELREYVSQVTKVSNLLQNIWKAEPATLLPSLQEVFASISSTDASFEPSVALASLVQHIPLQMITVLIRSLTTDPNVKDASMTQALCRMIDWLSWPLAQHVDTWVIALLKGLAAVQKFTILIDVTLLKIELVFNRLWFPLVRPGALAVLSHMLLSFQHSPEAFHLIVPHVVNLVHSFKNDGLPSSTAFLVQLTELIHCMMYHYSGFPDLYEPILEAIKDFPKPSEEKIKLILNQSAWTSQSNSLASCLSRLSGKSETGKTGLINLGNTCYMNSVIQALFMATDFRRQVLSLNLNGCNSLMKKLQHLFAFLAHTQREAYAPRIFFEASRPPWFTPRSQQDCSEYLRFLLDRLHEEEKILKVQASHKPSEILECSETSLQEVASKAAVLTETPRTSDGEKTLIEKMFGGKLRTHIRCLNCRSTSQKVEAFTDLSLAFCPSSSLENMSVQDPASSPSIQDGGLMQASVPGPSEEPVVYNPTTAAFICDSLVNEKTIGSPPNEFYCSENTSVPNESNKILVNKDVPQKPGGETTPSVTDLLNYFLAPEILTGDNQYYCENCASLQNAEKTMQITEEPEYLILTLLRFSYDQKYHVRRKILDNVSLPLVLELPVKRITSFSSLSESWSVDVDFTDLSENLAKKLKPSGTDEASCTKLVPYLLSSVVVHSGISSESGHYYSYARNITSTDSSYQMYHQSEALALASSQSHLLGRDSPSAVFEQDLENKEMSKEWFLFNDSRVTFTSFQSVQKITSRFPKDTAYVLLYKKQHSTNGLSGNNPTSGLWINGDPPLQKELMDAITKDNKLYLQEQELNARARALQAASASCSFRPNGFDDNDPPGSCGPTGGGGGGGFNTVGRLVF
Summary of the method: as §1

[4] = target: T3, USP39 (UniProt Q53GS9)
T3 sequence (whole entry): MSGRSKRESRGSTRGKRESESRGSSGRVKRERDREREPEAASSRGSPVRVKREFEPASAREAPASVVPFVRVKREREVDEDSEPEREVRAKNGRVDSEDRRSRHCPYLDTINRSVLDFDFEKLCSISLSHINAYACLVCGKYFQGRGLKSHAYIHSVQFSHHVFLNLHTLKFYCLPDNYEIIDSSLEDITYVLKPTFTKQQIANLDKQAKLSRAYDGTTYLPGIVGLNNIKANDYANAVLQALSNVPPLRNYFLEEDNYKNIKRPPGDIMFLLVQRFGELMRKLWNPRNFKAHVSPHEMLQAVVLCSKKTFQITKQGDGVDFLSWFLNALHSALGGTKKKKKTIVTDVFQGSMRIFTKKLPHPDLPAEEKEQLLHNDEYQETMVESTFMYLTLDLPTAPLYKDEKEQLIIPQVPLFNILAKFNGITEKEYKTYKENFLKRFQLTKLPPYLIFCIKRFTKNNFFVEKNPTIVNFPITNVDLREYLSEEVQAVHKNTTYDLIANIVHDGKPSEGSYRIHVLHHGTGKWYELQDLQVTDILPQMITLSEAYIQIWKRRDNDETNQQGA
Summary of the method: as §1

[5] = target: T4, USP4 (UniProt Q13107)
T4 sequence (whole entry): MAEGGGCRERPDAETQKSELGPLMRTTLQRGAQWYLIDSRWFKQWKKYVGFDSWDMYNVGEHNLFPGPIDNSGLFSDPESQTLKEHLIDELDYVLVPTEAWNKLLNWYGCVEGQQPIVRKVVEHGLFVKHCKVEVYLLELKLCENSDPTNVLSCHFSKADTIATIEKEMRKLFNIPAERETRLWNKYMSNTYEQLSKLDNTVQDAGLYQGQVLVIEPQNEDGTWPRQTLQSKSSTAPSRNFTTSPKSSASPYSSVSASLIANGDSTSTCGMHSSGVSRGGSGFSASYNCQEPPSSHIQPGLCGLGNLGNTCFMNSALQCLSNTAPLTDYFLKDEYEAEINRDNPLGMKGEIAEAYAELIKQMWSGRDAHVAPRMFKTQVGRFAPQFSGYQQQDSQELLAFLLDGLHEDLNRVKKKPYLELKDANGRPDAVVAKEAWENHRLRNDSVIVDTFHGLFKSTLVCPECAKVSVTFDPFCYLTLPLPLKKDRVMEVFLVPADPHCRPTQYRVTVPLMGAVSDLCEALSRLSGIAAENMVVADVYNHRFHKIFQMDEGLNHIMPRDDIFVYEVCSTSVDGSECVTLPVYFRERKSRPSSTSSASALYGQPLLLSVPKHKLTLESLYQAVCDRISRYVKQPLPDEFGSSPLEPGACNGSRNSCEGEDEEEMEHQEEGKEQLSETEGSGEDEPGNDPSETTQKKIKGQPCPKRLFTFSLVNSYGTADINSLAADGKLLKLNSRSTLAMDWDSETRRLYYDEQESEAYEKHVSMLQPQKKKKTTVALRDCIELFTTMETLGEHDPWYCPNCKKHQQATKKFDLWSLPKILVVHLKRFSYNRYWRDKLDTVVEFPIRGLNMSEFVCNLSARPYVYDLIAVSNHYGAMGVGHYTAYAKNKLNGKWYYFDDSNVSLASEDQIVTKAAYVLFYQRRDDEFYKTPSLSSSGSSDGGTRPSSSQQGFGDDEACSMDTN
Summary of the method: as §1

Measured: log2 ratio of Biotin-Ahx-Ub-VS probe labelling

Sequence of USP34 (Q70CQ2 whole entry, the tested form may be a part): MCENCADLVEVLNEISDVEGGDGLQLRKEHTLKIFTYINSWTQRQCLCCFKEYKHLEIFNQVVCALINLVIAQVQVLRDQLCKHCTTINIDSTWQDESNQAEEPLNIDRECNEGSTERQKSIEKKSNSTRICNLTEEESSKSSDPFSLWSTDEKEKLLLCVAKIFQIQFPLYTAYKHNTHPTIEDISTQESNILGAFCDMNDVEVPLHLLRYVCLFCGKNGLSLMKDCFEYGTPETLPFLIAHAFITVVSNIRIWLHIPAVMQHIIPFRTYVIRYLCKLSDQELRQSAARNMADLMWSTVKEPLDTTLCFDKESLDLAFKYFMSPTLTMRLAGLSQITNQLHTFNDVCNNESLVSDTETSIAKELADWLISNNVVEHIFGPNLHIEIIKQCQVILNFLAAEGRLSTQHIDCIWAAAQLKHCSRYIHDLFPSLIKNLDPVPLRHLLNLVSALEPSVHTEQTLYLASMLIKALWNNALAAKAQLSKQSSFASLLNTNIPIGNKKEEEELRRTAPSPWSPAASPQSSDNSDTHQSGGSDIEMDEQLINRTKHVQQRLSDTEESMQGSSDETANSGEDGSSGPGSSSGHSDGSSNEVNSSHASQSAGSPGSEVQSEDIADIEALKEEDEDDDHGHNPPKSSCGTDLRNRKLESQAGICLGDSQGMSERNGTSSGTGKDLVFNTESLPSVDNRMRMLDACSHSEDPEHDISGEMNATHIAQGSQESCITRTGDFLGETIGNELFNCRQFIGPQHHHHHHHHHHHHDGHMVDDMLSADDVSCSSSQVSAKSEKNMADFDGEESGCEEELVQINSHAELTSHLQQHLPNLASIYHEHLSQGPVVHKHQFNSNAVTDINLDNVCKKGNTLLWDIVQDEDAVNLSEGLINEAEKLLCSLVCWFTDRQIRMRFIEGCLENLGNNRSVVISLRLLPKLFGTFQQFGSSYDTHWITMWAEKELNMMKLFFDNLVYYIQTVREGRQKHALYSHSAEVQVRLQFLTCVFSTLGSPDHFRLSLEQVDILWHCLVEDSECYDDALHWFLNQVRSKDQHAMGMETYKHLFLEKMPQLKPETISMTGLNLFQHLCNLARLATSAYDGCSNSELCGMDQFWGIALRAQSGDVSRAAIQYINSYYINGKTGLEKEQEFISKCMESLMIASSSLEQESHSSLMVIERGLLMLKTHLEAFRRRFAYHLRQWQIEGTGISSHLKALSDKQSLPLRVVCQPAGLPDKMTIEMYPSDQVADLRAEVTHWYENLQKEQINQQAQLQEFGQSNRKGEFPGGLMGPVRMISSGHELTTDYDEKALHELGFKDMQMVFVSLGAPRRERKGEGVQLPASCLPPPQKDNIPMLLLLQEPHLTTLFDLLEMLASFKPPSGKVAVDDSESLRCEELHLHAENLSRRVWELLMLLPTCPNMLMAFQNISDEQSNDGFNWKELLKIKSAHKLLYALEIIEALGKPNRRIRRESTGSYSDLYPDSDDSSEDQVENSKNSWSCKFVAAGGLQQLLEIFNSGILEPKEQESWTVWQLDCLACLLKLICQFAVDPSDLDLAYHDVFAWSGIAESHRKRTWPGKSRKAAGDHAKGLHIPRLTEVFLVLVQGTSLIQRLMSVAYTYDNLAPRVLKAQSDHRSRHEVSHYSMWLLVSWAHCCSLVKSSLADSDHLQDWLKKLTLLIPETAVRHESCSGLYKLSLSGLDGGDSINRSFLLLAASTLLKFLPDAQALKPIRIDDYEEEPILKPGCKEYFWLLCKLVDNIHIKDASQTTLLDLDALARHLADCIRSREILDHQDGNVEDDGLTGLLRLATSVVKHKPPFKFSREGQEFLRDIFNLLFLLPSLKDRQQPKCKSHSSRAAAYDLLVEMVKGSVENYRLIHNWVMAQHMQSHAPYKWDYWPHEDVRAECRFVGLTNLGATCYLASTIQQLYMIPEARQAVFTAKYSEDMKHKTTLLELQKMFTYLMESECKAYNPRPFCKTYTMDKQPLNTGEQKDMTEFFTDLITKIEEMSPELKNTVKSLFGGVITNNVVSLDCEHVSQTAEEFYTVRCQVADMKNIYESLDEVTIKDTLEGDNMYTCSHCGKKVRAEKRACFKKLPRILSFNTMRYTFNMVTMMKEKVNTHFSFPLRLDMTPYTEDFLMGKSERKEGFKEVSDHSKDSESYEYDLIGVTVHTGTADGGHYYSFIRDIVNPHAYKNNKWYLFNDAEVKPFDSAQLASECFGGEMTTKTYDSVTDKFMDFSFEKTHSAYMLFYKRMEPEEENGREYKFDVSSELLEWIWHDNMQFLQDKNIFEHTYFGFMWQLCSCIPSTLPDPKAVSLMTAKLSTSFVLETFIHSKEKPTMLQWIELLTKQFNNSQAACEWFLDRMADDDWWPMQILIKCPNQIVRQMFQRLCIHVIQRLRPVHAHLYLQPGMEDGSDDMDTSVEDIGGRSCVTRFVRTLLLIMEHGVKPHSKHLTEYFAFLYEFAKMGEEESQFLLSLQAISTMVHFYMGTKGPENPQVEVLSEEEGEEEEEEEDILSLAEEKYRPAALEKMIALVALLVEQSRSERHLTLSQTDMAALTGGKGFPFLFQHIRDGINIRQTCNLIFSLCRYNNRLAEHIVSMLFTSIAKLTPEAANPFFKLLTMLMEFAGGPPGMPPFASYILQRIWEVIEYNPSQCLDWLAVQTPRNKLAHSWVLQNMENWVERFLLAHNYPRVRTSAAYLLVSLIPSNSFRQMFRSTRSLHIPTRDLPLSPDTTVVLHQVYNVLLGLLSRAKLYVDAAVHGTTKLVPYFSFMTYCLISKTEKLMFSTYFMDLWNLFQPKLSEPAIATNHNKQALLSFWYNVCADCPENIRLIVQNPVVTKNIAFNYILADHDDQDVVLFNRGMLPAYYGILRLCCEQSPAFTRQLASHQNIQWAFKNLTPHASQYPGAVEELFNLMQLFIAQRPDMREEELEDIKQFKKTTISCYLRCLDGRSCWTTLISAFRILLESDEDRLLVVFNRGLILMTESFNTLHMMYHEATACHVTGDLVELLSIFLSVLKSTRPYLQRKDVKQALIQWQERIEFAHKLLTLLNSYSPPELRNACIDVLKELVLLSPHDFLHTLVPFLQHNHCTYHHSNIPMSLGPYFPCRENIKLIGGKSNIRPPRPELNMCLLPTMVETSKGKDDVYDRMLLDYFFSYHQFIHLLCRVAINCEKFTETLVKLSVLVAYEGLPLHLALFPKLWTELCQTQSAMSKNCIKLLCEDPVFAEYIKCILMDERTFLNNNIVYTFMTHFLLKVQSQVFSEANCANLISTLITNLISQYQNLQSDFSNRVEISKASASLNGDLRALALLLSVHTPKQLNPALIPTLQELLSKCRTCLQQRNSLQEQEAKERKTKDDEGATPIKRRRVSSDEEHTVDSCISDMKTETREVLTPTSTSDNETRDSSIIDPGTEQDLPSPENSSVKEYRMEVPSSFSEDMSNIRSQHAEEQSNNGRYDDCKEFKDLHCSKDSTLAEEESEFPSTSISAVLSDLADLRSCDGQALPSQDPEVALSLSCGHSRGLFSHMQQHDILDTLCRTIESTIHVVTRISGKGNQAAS

CC(=O)C1CCCCN1C(=O)CCl (stereo not given)
inactive: [1] -0.216 | [2] -0.0205 | [3] -0.0979 | [4] -0.37 | [5] -0.0834
